The full list was thinned out, with hits kept by preference.
CD40 NFkB inh – inhibitors of CD40-induced NF-kB signaling, primary screen, BL2 cells, luciferase reporter, single point; CD40L-induced, 4 h; inhibition, % at 10 µM; hit rate 0.94% among 83,000; AID 1053188, 2014;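 active means mean inhibition of at least 50% with a set share of replicates also reaching that level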
A number is an active result; . = inactive; ! = a repeat was not active; [ ] = dose if it differs, or a comment.

SMILES	CD40 NFkB inh
Cc1noc(C)c1NC(=O)Nc1ccc2c(c1)C(=O)N([C@@H](C)CO)C[C@H](C)[C@@H](CN(C)C(=O)Nc1ccc(C(F)(F)F)cc1)OCCCC[C@@H](C)O2	.
O=C1Nc2ccccc2CCc2ccccc21	.
O=C(COc1ccccc1)Nc1ccc(Cl)cn1	.
Cc1ccc(S(=O)(=O)N2[C@@H]3CNC[C@H]2C3c2ccc(/C=C/c3ccccc3)cc2)cc1 (stereo partly specified)	.
COc1cccc(-c2ccc(C3[C@@H]4CN(C(=O)C5CC5)C[C@H]3N4)cc2)c1 (stereo partly specified)	63.0!
Cc1nnc(NC(=O)c2ccc(N3CCCC3=O)cc2)s1	.
Cc1cc(NCCN2CCOCC2)n2c(nc3ccccc32)c1C#N	.
c1ccc(CCc2nc(-c3ccccn3)no2)cc1	.
O=C(Cc1cccnc1)N1CC(=O)N2[C@H](CO)[C@@H](c3ccc(C#CC4CCCC4)cc3)[C@H]2C1	.
Cc1cc(C(=O)CSc2nnc(N)s2)c(C)n1Cc1ccco1	.
O=C(C[C@@H]1C[C@@H]2c3cc(NC(=O)Cc4ccncc4)ccc3O[C@@H]2[C@@H](CO)O1)NCCN1CCCCC1	.
CCOc1ccc(-n2ccnc(SCC(=O)NCCc3ccccc3)c2=O)cc1	.
C=C1C(=O)OC2C1C(OC(=O)C(C)=CC)CC(=C)C1C(O)C3OC3(C)C21O (stereo unspecified)	.
COc1ccc(Sc2nnc(-c3ccccc3)cc2C#N)cc1	.
COc1c(C)c2c(c(O)c1C/C=C(/C)CCC(=O)O)C(=O)OC2	.
O=S(=O)(c1cccc(F)c1)N1CC[C@@H]2[C@H]1c1cc(C#Cc3ccccc3F)ccc1N[C@@H]2CO	.
CC(=O)N(CCC(Cc1ccccc1)c1ccc2c(c1)OCO2)Cc1ccccc1F (stereo unspecified)	.
CCOC(=O)c1c(-c2ccc(C)o2)csc1NC(=O)CN1CCC(C(N)=O)CC1	.
c1ccc(-c2ccccn2)nc1	.
O=C(O)C1CCCCN1S(=O)(=O)c1ccc2ccccc2c1 (stereo unspecified)	.
O=C(C#Cc1ccccc1)c1ccccc1	89.0
CCc1nnc(NS(=O)(=O)c2ccc(Nc3ccc([N+](=O)[O-])c4nonc34)cc2)s1	.
OC[C@H]1[C@@H](c2ccc(-c3cncnc3)cc2)[C@@H]2CN(CC3CCOCC3)CCCCN12	.
C[C@H](CO)N1C[C@H](C)[C@H](CN(C)S(=O)(=O)c2cccc(C#N)c2)OCc2ccccc2-c2c(n(C)c3ccccc23)C1=O	.
CCOC(=O)/C=C/S(=O)(=O)c1ccc(NC(C)=O)cc1	110
SMILES	CD40 NFkB inh
O=C(COC(=O)c1ccccc1[N+](=O)[O-])NC(=O)c1ccccc1	.
CCN1CCN(c2nc(-c3ccccn3)nc3ccccc23)CC1	.
Cc1cc(C(=O)COC(=O)c2cccn2C)c(C)n1Cc1ccco1	57
CC(=O)N(C)C[C@H]1Oc2c(NC(=O)NC(C)C)cccc2C(=O)N(C)C[C@H]1C	.
O=C(Nc1ccccc1)N1CC(=O)N2[C@H](CO)[C@H](c3ccc(C#CC4CCCC4)cc3)[C@@H]2C1	.
O=C(Nc1ccc2c(c1)[C@H]1C[C@H](CC(=O)N3CCCCC3)O[C@@H](CO)[C@H]1O2)NC1CCCC1	.
CC(=O)N(C)C[C@@H]1Oc2ccc(NS(C)(=O)=O)cc2C(=O)N(C)C[C@H]1C	.
O=C(Nc1ccc(C(F)(F)F)cc1)N1[C@@H]2CNC[C@H]1C2c1ccc(/C=C/c2ccccc2)cc1 (stereo partly specified)	.
CN(C)C(=O)C(CCN1CCC(O)(c2ccc(Cl)cc2)CC1)(c1ccccc1)c1ccccc1	50
CCCCn1c(NC(C)=O)c(C#N)c2nc3ccccc3nc21	.
N#C[C@H]1[C@@H](c2ccc(C3=CCCCC3)cc2)[C@@H](CO)N1C(=O)C1CCOCC1	.
O=C(C[C@H]1C[C@H]2c3cc(NC(=O)NC4CCCC4)ccc3O[C@H]2[C@H](CO)O1)NCc1cccnc1	.
CCCCCCCCCCCCCCCC[n+]1ccccc1	99
COc1ccc(CNC(=O)C[C@@H]2CC[C@@H](NC(=O)Nc3ccc4c(c3)OCO4)[C@H](CO)O2)cc1	.
Nn1c(-c2ccccn2)nnc1-c1ccccn1	.
O=C1NCCOCn2nncc2CC[C@@H]1Cc1ccccc1	.
COc1ccc(/C=N/NC(=O)CC(=O)N/N=C/c2ccc(OC)cc2)cc1	.
COc1cccc(C(=O)N2C[C@H]3[C@@H](c4ccccc42)[C@@H](CO)N3C(=O)c2cccc(F)c2)c1	.
COCC(C)n1c(C)cc(C(=O)COc2ccc(N(C)S(=O)(=O)c3ccc(NC(C)=O)cc3)cc2)c1C (stereo unspecified)	.
Cc1cc(Nc2cccc([N+](=O)[O-])c2)n2c(nc3ccccc32)c1C#N	77.8
NS(=O)(=O)c1ccc(Cl)c(S(N)(=O)=O)c1	.
C[C@]12CCC(=O)C=C1CC[C@@H]1[C@@H]2[C@@H](O)C[C@@]2(C)[C@H]1CC[C@]2(O)C(=O)COC(=O)CCC(=O)O	.
COc1ccccc1NC(=O)N1[C@H](C#N)[C@@H](c2ccccc2)[C@@H]1CO	.
N#Cc1ccc(-c2ccc3c(c2)[C@@H]2[C@@H](CCN2C(=O)C2CC2)[C@H](CO)N3)cc1	.
CC=Cc1ccc2n(c1=O)C[C@H]1[C@H](CO)[C@@H](C(=O)NC3CCCC3)N(CC3CCCCC3)[C@@H]21 (mixture of isomers)	.
SMILES	CD40 NFkB inh
COc1ccc2oc(C(=O)NCCc3ccccc3)c(C)c2c1	58
COc1ccc(NC(=O)N2C[C@@H]3N[C@H](C2)C3c2ccc(-c3cccc(OC)c3)cc2)cc1 (stereo partly specified)	.
COc1cc(N(C)C)ccc1C=c1c2ccccc2n2c1cc(-c1ccccc1)[n+]2C	100.9
O=C(C[C@H]1C[C@@H]2c3cc(NC(=O)Nc4ccccc4F)ccc3O[C@@H]2[C@@H](CO)O1)NC1CCCC1	.
O=C(CCN1C(=O)c2ccccc2S1(=O)=O)Nc1ccc2c(c1)OCCO2	.
O=C(N1CCN(CCO)CC1)N1c2ccccc2CCc2ccccc21	.
O=C(NC1=NCCS1)c1ccc(N2CCCC2=O)cc1	.
C[C@H](CO)N1C[C@H](C)[C@H](CN(C)C(=O)Nc2ccc3c(c2)OCO3)OCc2ccccc2-c2c(n(C)c3ccccc23)C1=O	.
C[C@@H]1CN([C@@H](C)CO)C(=O)c2cc(NS(C)(=O)=O)ccc2O[C@@H](C)CCCCO[C@@H]1CN(C)C(=O)Cc1ccccc1	.
O=C(NCC[C@H]1CC[C@@H](NC(=O)c2ccncc2)[C@H](CO)O1)Nc1ccc(Cl)cc1	.
N#C[C@@H]1[C@H](c2ccc(C#Cc3ccc(F)cc3)cc2)[C@@H](CO)N1C(=O)C1CCC1	90[25 µM]
Cc1ccc(S(=O)(=O)CC(=O)N2CCN(c3ccc([N+](=O)[O-])cc3)CC2)cc1	.
COc1ccc(CN=C2NN=C(c3cccc(OC)c3)CS2)cc1	.
CC1Cc2ccccc2N1c1ncnc(N)c1[N+](=O)[O-] (stereo unspecified)	54
Cc1c(C(=O)NCCc2ccccc2)oc2ccc(S(=O)(=O)N3CCOCC3)cc12	.
c1cc2c(cc1C1=NNC(=NC3CC3)SC1)OCCO2	92
Cc1ccc(S(=O)(=O)CC#CCOC(=O)c2ccc([N+](=O)[O-])cc2)cc1	89
COc1ccc2c3c([nH]c2c1)[C@H](CO)N(C(=O)Nc1ccc(F)cc1)CC31CCN(C(=O)c2ccccc2F)CC1	60[25 µM]
O=C(Cc1ccncc1)NCC[C@@H]1CC[C@@H](NC(=O)C2CCCC2)[C@H](CO)O1	.
C[C@H](CO)N1C[C@H](C)[C@H](CN(C)Cc2ccccc2C(F)(F)F)OCc2ccccc2-c2ccccc2C1=O	.
Cc1ccc(S(=O)(=O)N[C@H]2CC[C@H](CCn3cc(C4CCCC4)nn3)O[C@@H]2CO)cc1	.
Cc1ccc(OCCn2cnc3c(N)ncnc32)cc1	84
COc1ccccc1-c1ccc(C2[C@H]3CNC[C@@H]2N3S(=O)(=O)c2ccc(C)cc2)cc1 (stereo partly specified)	.

High-throughput results: PubChem, Broad Institute
